Source: PubChem BioAssay (NCI)
This is part of a sample that, as a whole, favours compounds with a hit. Of some 79,000 tested, about 15% had one in any assay. Activity calls are given as the source filed them. Cut-off read from the data, not from the text of the source: active = growth inhibition above about 70%; inactive = the rest.

Experiments:
[1] = NCI Yeast Anticancer Drug Screen. Data for the rad52 strain (AID 147);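 note: 0% = growth of vehicle-treated control cultures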; conditions: S. cerevisiae rad52 mutant growth inhibition, active compounds read high
Procedure, shortened: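 Growth of repair-deficient yeast cells was compared between compound-treated and vehicle-treated cultures to give percent inhibition.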

[2] = NCI Yeast Anticancer Drug Screen. Data for the wt1 strain (AID 149);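 note: 0% = growth of vehicle-treated wt1 cultures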; conditions: S. cerevisiae wt1 strain (SPY 50644) growth inhibition, active compounds read high
Procedure, shortened: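 Yeast wt1 strain exposed to compounds; growth inhibition measured relative to vehicle-treated controls.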

[3] = NCI Yeast Anticancer Drug Screen. Data for the rad50EPP+ strain (AID 151);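 note: 0% = growth of vehicle-treated control cultures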; conditions: S. cerevisiae rad50 mutant strain, active compounds read high
Procedure, shortened: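 Measured: growth inhibition of rad50EPP+ yeast. Reference: vehicle-treated controls. Screen uses strains with defined genetic alterations in DNA damage repair or cell cycle control.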

[4] = NCI Yeast Anticancer Drug Screen. Data for the mgt1 strain (AID 153); conditions: S. cerevisiae mgt1 mutant growth inhibition, active compounds read high
Procedure, shortened: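 Compounds were applied to mgt1 mutant yeast, and growth was then compared against vehicle-treated control cultures to give percent inhibition.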

[5] = NCI Yeast Anticancer Drug Screen. Data for the rad50 strain (AID 155);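 note: 0% = growth of vehicle-only cultures of the same strain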; conditions: S. cerevisiae rad50 strain growth inhibition, active compounds read high
Procedure, shortened: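 Yeast carrying a defined DNA repair defect were exposed to test compounds, and growth was compared with vehicle-treated controls to give percent inhibition.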

[6] = NCI Yeast Anticancer Drug Screen. Data for the mec2-1 strain (AID 157); conditions: S. cerevisiae mec2-1 strain, active compounds read high
Procedure, shortened: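 Compounds were applied to mec2-1 yeast cells. Their growth was then compared with that of vehicle-treated cultures to give growth inhibition.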

[7] = NCI Yeast Anticancer Drug Screen. Data for the rad14 strain (AID 159);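 note: 0% = growth of vehicle-treated control cultures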; conditions: S. cerevisiae rad14 strain growth inhibition, active compounds read high
Procedure, shortened: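 Yeast cells carrying a defined DNA-repair defect were exposed to compounds, and growth inhibition was calculated relative to vehicle-treated control cultures.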

[8] = NCI Yeast Anticancer Drug Screen. Data for the sgs1 mgt1 strain (AID 161);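 note: 0% = growth of cultures given vehicle only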; conditions: S. cerevisiae sgs1 mgt1 strain, active compounds read high
Procedure, shortened: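 Percent growth inhibition was derived by comparing compound-exposed mutant yeast with vehicle-exposed cultures. The strain carries alterations in DNA damage repair.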

[9] = NCI Yeast Anticancer Drug Screen. Data for the cln2 rad14 strain (AID 165);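 note: 0% = growth equal to vehicle treated cultures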; conditions: S. cerevisiae cln2 rad14 strain, active compounds read high
Procedure, shortened: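 Strain: cln2 rad14 yeast, altered in cell cycle control and DNA damage repair. Read-out: growth inhibition vs vehicle.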

[10] = NCI Yeast Anticancer Drug Screen. Data for the bub3 strain (AID 167); conditions: S. cerevisiae bub3 mutant strain, active compounds read high
Procedure, shortened: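 Compounds were applied to a genetically altered yeast strain carrying a cell-cycle control defect. Growth inhibition was scored against vehicle-treated controls.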

[11] = NCI Yeast Anticancer Drug Screen. Data for the wt2 strain (AID 169);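 note: 0% = growth of vehicle-treated yeast cultures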; conditions: S. cerevisiae wt2 strain growth inhibition, active compounds read high
Procedure, shortened: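 Growth of compound-treated yeast is measured and expressed as inhibition relative to vehicle-only controls.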

[12] = NCI Yeast Anticancer Drug Screen. Data for the mlh1 strain (AID 171);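 note: 0% = growth of vehicle-treated control cultures of the same strain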; conditions: S. cerevisiae mlh1 strain growth inhibition, active compounds read high
Procedure, shortened: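 Test agents were incubated with yeast bearing a defined DNA damage repair or cell cycle control alteration; values are growth inhibition normalised to vehicle-treated cultures.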

[13] = NCI Yeast Anticancer Drug Screen. Data for the sgs1 strain (AID 173);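 note: 0% = growth of vehicle-only control cultures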; conditions: S. cerevisiae sgs1 mutant, active compounds read high
Procedure, shortened: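 Strain with an altered DNA repair or cell cycle pathway exposed to compound. Growth then measured. Value = inhibition versus vehicle control.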

[14] = NCI Yeast Anticancer Drug Screen. Data for the mlh1 rad18 strain (AID 175); conditions: S. cerevisiae mlh1 rad18 strain growth inhibition, active compounds read high
Procedure, shortened: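 A repair-deficient yeast strain is exposed to test compound, and growth is scored relative to vehicle-treated controls.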

[15] = NCI Yeast Anticancer Drug Screen. Data for the rad18 strain (AID 177); conditions: S. cerevisiae rad18 mutant growth inhibition, active compounds read high
Procedure, shortened: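 DNA-repair-defective yeast; compound treatment; growth inhibition scored against vehicle.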

[16] = at 5.0 µM (retest, dose inferred, filed as 0.5)
[17] = at 50.0 µM (retest, dose inferred, filed as 5.0)

Measured: growth inhibition

CCOC(=O)c1cc(-c2ccc(Cl)cc2)c([N+](=O)[O-])n1C
active: [1]; at 33.0 µM 90% | [1]; at 100.0 µM 96% | [2]; at 100.0 µM 96% | [3]; at 33.0 µM 78% | [3]; at 100.0 µM 93% | [4]; at 33.0 µM 84% | [4]; at 100.0 µM 96% | [5]; at 33.0 µM 89% | [5]; [17] 97% | [5]; at 50.0 µM 88.4% | [5]; at 100.0 µM 95% | [6]; at 33.0 µM 96% | [6]; [17] 96% | [6]; at 50.0 µM 90.3% | [6]; at 100.0 µM 96% | [7]; at 33.0 µM 76% | [7]; at 100.0 µM 95% | [8]; at 50.0 µM 91.7% | [9]; [17] 95% | [9]; at 50.0 µM 89% | [10]; at 33.0 µM 74% | [10]; [17] 97% | [10]; at 50.0 µM 85.3% | [10]; at 100.0 µM 95% | [11]; at 33.0 µM 70% | [11]; at 100.0 µM 97% | [12]; at 33.0 µM 94% | [12]; at 100.0 µM 96% | [13]; at 33.0 µM 97% | [13]; at 100.0 µM 98% | [14]; [17] 97% | [14]; at 50.0 µM 87.9% | [15]; at 11.0 µM 71% | [15]; at 33.0 µM 95% | [15]; at 100.0 µM 96%
inactive: [1]; at 1.2 µM 12% | [1]; at 3.7 µM 24% | [1]; at 11.0 µM 41% | [2]; at 1.2 µM 1% | [2]; at 3.7 µM 3% | [2]; at 11.0 µM 13% | [2]; at 33.0 µM 68% | [3]; at 1.2 µM 16% | [3]; at 3.7 µM 23% | [3]; at 11.0 µM 48% | [4]; at 1.2 µM -10% | [4]; at 3.7 µM -2% | [4]; at 11.0 µM 1% | [5]; at 1.2 µM 9% | [5]; at 3.7 µM 26% | [5]; [16] -12% | [5]; at 11.0 µM 34% | [6]; at 1.2 µM 15% | [6]; at 3.7 µM 23% | [6]; [16] -8% | [6]; at 11.0 µM 23% | [7]; at 1.2 µM -8% | [7]; at 3.7 µM -4% | [7]; at 11.0 µM 11% | [8]; [16] 10% | [8]; [17] 50% | [9]; [16] 15% | [10]; at 1.2 µM -6% | [10]; at 3.7 µM -29% | [10]; [16] -22% | [10]; at 11.0 µM -9% | [11]; at 1.2 µM 6% | [11]; at 3.7 µM 13% | [11]; at 11.0 µM 13% | [12]; at 1.2 µM 28% | [12]; at 3.7 µM 36% | [12]; at 11.0 µM 56% | [13]; at 1.2 µM 27% | [13]; at 3.7 µM 29% | [13]; at 11.0 µM 58% | [14]; [16] 45% | [15]; at 1.2 µM 3% | [15]; at 3.7 µM 37%

CCCCCCCCCCCC(=O)N(C)C
inactive: [1]; at 1.2 µM -12% | [1]; at 3.7 µM -6% | [1]; at 11.0 µM -19% | [1]; at 33.0 µM 30% | [2]; at 1.2 µM -15% | [2]; at 3.7 µM -13% | [2]; at 11.0 µM -14% | [2]; at 33.0 µM -14% | [3]; at 1.2 µM 5% | [3]; at 3.7 µM 18% | [3]; at 11.0 µM 20% | [3]; at 33.0 µM 47% | [4]; at 1.2 µM 7% | [4]; at 3.7 µM 3% | [4]; at 11.0 µM 18% | [4]; at 33.0 µM 23% | [5]; at 1.2 µM -2% | [5]; at 3.7 µM -5% | [5]; [16] 38% | [5]; at 11.0 µM -18% | [5]; at 33.0 µM 29% | [6]; at 1.2 µM -34% | [6]; at 3.7 µM -24% | [6]; [16] 42% | [6]; at 11.0 µM -27% | [6]; at 33.0 µM 34% | [7]; at 1.2 µM 7% | [7]; at 3.7 µM 2% | [7]; at 11.0 µM 12% | [7]; at 33.0 µM 34% | [8]; [16] -2% | [9]; [16] 31% | [10]; at 1.2 µM 3% | [10]; at 3.7 µM -28% | [10]; [16] -4% | [10]; at 11.0 µM 3% | [10]; at 33.0 µM 18% | [11]; at 1.2 µM -6% | [11]; at 3.7 µM -11% | [11]; at 11.0 µM -11% | [11]; at 33.0 µM 29% | [12]; at 1.2 µM -32% | [12]; at 3.7 µM -35% | [12]; at 11.0 µM -26% | [12]; at 33.0 µM -28% | [13]; at 1.2 µM -18% | [13]; at 3.7 µM -8% | [13]; at 11.0 µM -13% | [13]; at 33.0 µM 34% | [14]; [16] 41% | [15]; at 1.2 µM -9% | [15]; at 3.7 µM -4% | [15]; at 11.0 µM -7% | [15]; at 33.0 µM 15%
active: [1]; at 100.0 µM 98% | [2]; at 100.0 µM 99% | [3]; at 100.0 µM 90% | [4]; at 100.0 µM 99% | [5]; [17] 92% | [5]; at 50.0 µM 90.5% | [5]; at 100.0 µM 98% | [6]; [17] 96% | [6]; at 50.0 µM 92.7% | [6]; at 100.0 µM 98% | [7]; at 100.0 µM 99% | [8]; [17] 98% | [8]; at 50.0 µM 93.2% | [9]; [17] 98% | [9]; at 50.0 µM 91.5% | [10]; [17] 97% | [10]; at 50.0 µM 92% | [10]; at 100.0 µM 98% | [11]; at 100.0 µM 99% | [12]; at 100.0 µM 98% | [13]; at 100.0 µM 98% | [14]; [17] 94% | [14]; at 50.0 µM 91% | [15]; at 100.0 µM 98%
